Bioassay records as filed in PubChem.
Cycloheximide cs: counter-screen hit for Shiga toxin inhibitors, cycloheximide; cell reporter, cycloheximide protein synthesis inhibition counterscreen; max response, %; AID 2314; hit rate 12% among 300,000; in the data active = max response mostly above about 13%, no sharp cut-off; inactive = mostly below about 14%; also: read at 38.3 µM for the half of the compounds with a filed dose; 0% is about no effect
Shiga toxin inh: blocks Shiga toxin action in Vero cells; AID 2315; hit rate 9.2% among 290,000; inhibition, % at 38.7 µM; Vero cells, Shiga toxin protein synthesis inhibition reporter; in the data active = inhibition mostly above about 28%, no sharp cut-off; inactive = mostly below about 43%; also: 0% is about no effect
Tb PYK inh: T. brucei pyruvate kinase inhibition. Q57TT1. TbPYK enzyme, Kinase-Glo Plus ATP luminescence, 45 min. Potency, µM (doses to about 76.8 µM), for inactives: at the highest dose activity, negative = inhibition, hits mostly inhibitors. hit rate 0.12% among 410,000. AID 624173; also: potency is read from the fitted curve at half-maximal effect; % is scaled to controls: 0 for no effect and ±100 for the full control effect; nearly all actives have a fitted effect of over 50% in size
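Screened from lowest to highest concentration, compounds were pinned into TbPYK/substrate mixtures, and ADP (130 uM final) was added. Plates sat at room temperature for 45 min prior to Kinase-Glo Plus detection by luminescence.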
LmPK inhibitor: LmPK (Leishmania mexicana) enzyme inhibition; Q27686; purified LmPK, Kinase-Glo ATP luminescence, 1 h; Potency, µM (doses to about 57.5 µM), for the others: top-dose activity change, negative = inhibition, hits mostly inhibitors; hit rate 0.37% among 290,000; AID 1721; also: potency is read from the fitted curve at half-maximal effect; % is scaled to controls: 0 for no effect and ±100 for the full control effect
Target sequence (Q27686 whole entry, looked up): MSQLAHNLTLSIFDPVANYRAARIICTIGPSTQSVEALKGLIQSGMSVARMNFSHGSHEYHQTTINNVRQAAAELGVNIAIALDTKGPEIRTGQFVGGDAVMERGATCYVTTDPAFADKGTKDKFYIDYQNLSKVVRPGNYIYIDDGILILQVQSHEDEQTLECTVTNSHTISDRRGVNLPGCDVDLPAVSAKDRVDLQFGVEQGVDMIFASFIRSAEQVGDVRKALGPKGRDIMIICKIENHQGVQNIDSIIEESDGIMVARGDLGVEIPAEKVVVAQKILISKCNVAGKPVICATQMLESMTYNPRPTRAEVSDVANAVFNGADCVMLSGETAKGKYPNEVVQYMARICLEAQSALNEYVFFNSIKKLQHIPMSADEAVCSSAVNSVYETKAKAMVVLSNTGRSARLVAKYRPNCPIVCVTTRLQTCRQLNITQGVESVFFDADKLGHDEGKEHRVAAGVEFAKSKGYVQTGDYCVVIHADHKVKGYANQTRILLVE
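Purified LmPK (0.1 nM) with 0.5 mM PEP and 0.1 mM ADP in imidazole buffer pH 7.2 with MgCl2/KCl, 1 h at room temperature. ATP formed was read by luciferase luminescence and normalized to no-enzyme and uninhibited controls.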
Sm TGR inh: S. mansoni TGR enzyme inhibition | Q962Y6 | purified TGR, DTNB reduction, TNB absorbance 405 nm | Potency, µM (top dose mostly 114 µM), inactives show top-dose activity change, negative = inhibition, most hits filed as inhibitors | hit rate 3% among 360,000 | AID 485364; also: potency is read from the fitted curve at half-maximal effect; % is scaled to controls: 0 for no effect and ±100 for the full control effect; nearly all actives have a fitted effect of over 60% in size
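Kinetic colorimetric format: TGR-catalysed, NADPH-driven DTNB reduction monitored via TNB absorbance. Enzyme dispensed at 20 nM; compound exposure 15 min at room temperature before reaction start.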
Giardia FBPA inh: Giardia lamblia aldolase inhibition; purified Giardia FBPA; hit rate 0.71% among 290,000; A8B2U2; Potency, µM (titrated, usually from 59.6 µM), for inactives: at the highest dose activity, negative = inhibition, usual class: inhibitors; also: potency is read from the fitted curve at half-maximal effect; % is scaled to controls: 0 for no effect and ±100 for the full control effect; nearly all actives have a fitted effect of over 55% in size
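40 nM FBPA preincubated 10 min at RT with compound (up to 57.5 uM final), then substrate plus GAPDH/TPI/NAD/arsenate coupling and diaphorase/resazurin added. Fluorescence read after 20 min at RT, 525/598 nm.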
Starred values were filed as active, the others as inactive; [ ] = remark or other dose. The sample as a whole holds a higher share of hits than the screen did. Unless noted, calls follow the shape of the dose curve; as a rule, active = well fitted curve in the direction sought with a large enough effect; inconclusive = small, poorly fitted or top-dose-only effect, or another doubt; inactive = no such curve, though single readings can be large; an effect the other way counts as inactive or inconclusive.

`NC(=S)N/N=C/c1coc2cc(Br)ccc2c1=O` gave Cycloheximide cs -4, Shiga toxin inh 2, Tb PYK inh -4%, LmPK inhibitor -1%, Sm TGR inh 3% and Giardia FBPA inh 1%.
For C#CCOCCOCCOCCNc1nc(N2CCN(C(=O)CCCCCCCCCCNC(=O)[C@H](CCCCN)n3cc(CCCC(=O)O)nn3)CC2)nc(N2CCN(C(=O)CCCCCCCCCCNC(=O)[C@H](CCCCN)n3cc(CCCC(=O)O)nn3)CC2)n1 the results were Tb PYK inh -3% and Sm TGR inh inconclusive.
[O-]/C(=C(\C(=S)Nc1ccc(Cl)cc1)[n+]1ccccc1)c1ccc(OC(F)F)cc1 was read as Cycloheximide cs 11, Shiga toxin inh 12, Tb PYK inh -15%, LmPK inhibitor -7%, Sm TGR inh -21% and Giardia FBPA inh -22%.
Screening C[C@@H]1CN([C@@H](C)CO)C(=O)CCCn2nncc2CO[C@@H]1CN(C)C(=O)c1ccncc1 returned Tb PYK inh 8%.
For Cc1cccc(Nc2ncc3c(n2)CC(c2ccco2)CC3=O)c1 (configuration not stated) the results were Cycloheximide cs 15*, Shiga toxin inh 20, Tb PYK inh 3%, LmPK inhibitor 6%, Sm TGR inh -3% and Giardia FBPA inh 1%.
For O=C1/C(=C/c2ccco2)SC(=S)N1CCC(=O)N1CCCCC1CCO (configuration not stated) the results were Cycloheximide cs 11*, Shiga toxin inh 16, Tb PYK inh -21%, LmPK inhibitor 14% and Sm TGR inh 22µM*.
O=C(NCC(c1ccc2c(c1)OCO2)N1CCN(c2ccccc2F)CC1)c1ccccc1F (configuration not stated) was read as Tb PYK inh 0% and Sm TGR inh 17%.
For CC(=O)c1cc(-c2ccccc2)n(CC(=O)NCCc2ccc(C)cc2)c1C the results were Tb PYK inh -8%[15.4 µM] and Sm TGR inh 14%.
CCCCCCSc1nsc(NC(=O)CC(C)C)n1 was read as Cycloheximide cs 27*, Shiga toxin inh 37*, Tb PYK inh -1%, LmPK inhibitor -1%, Sm TGR inh 5% and Giardia FBPA inh -13%.
`O=S(=O)(Nc1cccc(-c2cn3c(n2)SCC3)c1)c1ccccc1F` gave Cycloheximide cs 2, Shiga toxin inh -16, Tb PYK inh -11%, LmPK inhibitor 0% and Sm TGR inh -1%.
Screening CCC1CN(C(=O)Nc2cc(Cl)c(OC)cc2OC)c2ccccc2O1 (configuration not stated) returned Tb PYK inh -4% and Sm TGR inh 0%.
`Cc1ccc(C(=O)OCC(=O)c2ccccc2)cc1` gave Cycloheximide cs 23*, Shiga toxin inh 48*, Tb PYK inh -3%, LmPK inhibitor -7%, Sm TGR inh -12% and Giardia FBPA inh -9%.
`C(#Cc1ccccc1)CN1CCN(c2ccccn2)CC1` gave Cycloheximide cs 25*, Shiga toxin inh 28, Tb PYK inh -1%, LmPK inhibitor -3%, Sm TGR inh 0% and Giardia FBPA inh inconclusive.
Screening O=C(NCc1cccc(Br)c1)c1cnn(-c2ccc(F)cc2)c1-n1cccc1 returned Tb PYK inh -7% and Sm TGR inh -13%.
`O=C(Nc1ccc(C(=O)N2CCCC2)cc1)c1ccccc1Br` gave Cycloheximide cs 11*, Shiga toxin inh 35, Tb PYK inh 1%, LmPK inhibitor -10% and Sm TGR inh 7%.
O=c1cc(-c2ccccc2F)oc2ccccc12 was read as Cycloheximide cs 28*, Shiga toxin inh 59*, Tb PYK inh 2%, LmPK inhibitor 1%, Sm TGR inh 1% and Giardia FBPA inh 1%.
`O=C(COC(=O)c1ccc([N+](=O)[O-])o1)Nc1nc2ccccc2s1` gave Cycloheximide cs 15, Shiga toxin inh 52, Tb PYK inh -3%, LmPK inhibitor -1%, Sm TGR inh 28µM* and Giardia FBPA inh -18%.
`CN(C)CCCNc1nc2cc(-c3cnn(Cc4ccccc4)c3)sc2c(=O)n1C` gave Tb PYK inh -1%.
CC(=O)OCC1=C(C(=O)O)N2C(=O)C(NC(=O)c3ccc(COc4cccc(Cl)c4Cl)o3)C2SC1 (configuration not stated) was read as Cycloheximide cs -2, Shiga toxin inh 29, Tb PYK inh -7%, LmPK inhibitor 2%, Sm TGR inh 20µM* and Giardia FBPA inh -6%.
Screening O=C(Nc1ccc(Cl)cc1Cl)c1cc(S(=O)(=O)N2CCC3(CC2)OCCO3)ccc1F returned Tb PYK inh -4% and Sm TGR inh 0%.
For CCc1c(C)c(C#N)c2nc3ccccc3n2c1NCCOC the results were Cycloheximide cs 3, Shiga toxin inh 15, Tb PYK inh 1%, LmPK inhibitor -4%, Sm TGR inh 40µM* and Giardia FBPA inh 6%.
Screening Cc1ccc(-c2ccc(/C=N/NC(=O)CN3CCCC3)o2)cc1Cl returned Cycloheximide cs 32, Shiga toxin inh 24, Tb PYK inh -8%, LmPK inhibitor -2%, Sm TGR inh 4% and Giardia FBPA inh 2%.
For Cc1cc(C)cc(NC(=O)[C@H](NC(=O)[C@@H]2Cc3ccccc3CN2)c2ccccc2)c1 the results were Cycloheximide cs 8, Shiga toxin inh 13, Tb PYK inh -2%, LmPK inhibitor 3% and Sm TGR inh -1%.
O=C(O)C1C2C=CC(O2)C1C(=O)Nc1ccc2c(c1)OCCO2 (configuration not stated) was read as Cycloheximide cs 75*, Shiga toxin inh 132*, LmPK inhibitor -2%, Sm TGR inh 35µM* and Giardia FBPA inh -19%.
Screening O=C1c2cccnc2C(=O)N1c1ccccc1-c1ccccc1 returned Cycloheximide cs -3, Shiga toxin inh 5, Tb PYK inh -5%, LmPK inhibitor 3%, Sm TGR inh 2% and Giardia FBPA inh -3%.
Screening Cn1ccnc1SCC(=O)c1cccc(Br)c1 returned Cycloheximide cs 27*, Shiga toxin inh 60, Tb PYK inh -18%, LmPK inhibitor -19%, Sm TGR inh -33% and Giardia FBPA inh -7%.
`Cc1ccc(NC(=O)N2CCN(C(=O)c3nsc4ccccc34)CC2)cc1C` gave Tb PYK inh 3%[15.4 µM] and Sm TGR inh -2%.
For Nc1c(-c2ccc(Cl)cc2)cnn1-c1cccc([N+](=O)[O-])c1 the results were Cycloheximide cs 19*, Shiga toxin inh 87*, Tb PYK inh 4%, LmPK inhibitor 2%, Sm TGR inh 0% and Giardia FBPA inh -8%.
O=C(Cc1ccc(Cl)cc1)NNC(=S)NC(=O)c1cccnc1 was read as Cycloheximide cs -3, Shiga toxin inh 10, Tb PYK inh -9%, LmPK inhibitor 3% and Giardia FBPA inh -19%.
For O=C(c1cnn2c(-c3ccccc3)cc(-c3ccccc3)nc12)N1CCN(Cc2ccccc2)CC1 the results were Tb PYK inh 3%.
Screening CC[N+](C)(CC)CCOC(=O)C(O)(c1ccccc1)C1CCCCC1 (configuration not stated) returned Cycloheximide cs -2, Shiga toxin inh -10, Tb PYK inh 4%, LmPK inhibitor 3%, Sm TGR inh 8% and Giardia FBPA inh -7%.
